Measured values: PubChem BioAssay (Tox21)
Where “and” joins values, the source holds several entries; their conditions need not be identical. Equal entries are not always repeated. Records with an inconclusive call do not appear. Where a structure was tested more than once in an assay, its records may differ in their call. Calls of active or inactive are those of the source. Unless noted, the call rests on the fitted dose curve; in most records, active means well fitted curve in the direction sought with a large enough effect in the repeat runs; inconclusive means weak or mixed curves; inactive means no such curve, though single readings can be large; an effect the other way counts as inactive or inconclusive.

Assays:
[1] = qHTS assay to identify small molecule antagonists of the estrogen related receptor (ERR) signaling pathway from Tox21 library - cell viability counter screen (AID 1224834); further: nearly all actives have a fitted effect of over 30% in size; further: potency means the concentration at half of the fitted maximal effect
Procedure, shortened: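 ERR reporter cells, 2,000 per well, rested 6 h, then exposed to compound in DMSO for 17.5 hours at 37 C. Viability read as fluorescence after 30 min with CellTiter-Fluor.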

[2] = molecular target: Luciferin 4-monooxygenase (Photinus pyralis) (UniProt P08659); assay: qHTS assay to identify small molecule inhibitors of firefly luciferase (AID 1224835); further: nearly all actives have a fitted effect of over 25% in size; further: potency means the concentration at half of the fitted maximal effect; on activity change, negative = inhibition: series mostly up to about 120 µM
Procedure, shortened: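 Quantitative HTS format; KM concentrations of both substrates. Purified P. pyralis FLuc activity quantified from luminescence images.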

[3] = qHTS assay to identify small molecule agonists of the constitutive androstane receptor (CAR) signaling pathway - cell viability counter screen (AID 1224836); further: nearly all actives have a fitted effect of over 45% in size; further: potency means the concentration at half of the fitted maximal effect; on viability change, negative = cytotoxic: series mostly up to about 92 µM
Procedure, shortened: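 23 h treatment, 37 C, 5% CO2. Cell line: HepG2 stably expressing hCAR with a CYP2B6-2.2kb construct. Co-treatment: PK11195, 0.75 uM final. Read-out: CellTiter-Fluor fluorescence intensity.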

[4] = qHTS assay to identify small molecule antagonists of the constitutive androstane receptor (CAR) signaling pathway - cell viability counter screen (AID 1224837); further: nearly all actives have a fitted effect of over 45% in size; further: potency means the concentration at half of the fitted maximal effect; on activity change, negative = cytotoxicity: series mostly up to about 92 µM
Procedure, shortened: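 HepG2 cells stably carrying hCAR and CYP2B6-2.2kb reporter, stimulated with 50 nM CITCO and compounds at 15 concentrations for 23 h at 37 C. Viability measured by CellTiter-Fluor fluorescence.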

[5] = qHTS assay to identify small molecule antagonists of the estrogen related receptor signaling pathway with the pleiotropic PPARgamma coactivator (PGC) from Tox21 10K library - cell viability counter screen (AID 1224840; active means well fitted cell-killing curve with a large enough effect in the repeat runs, not every such curve was filed as active; further: nearly all actives have a fitted effect of over 40% in size; further: potency means the concentration at half of the fitted maximal effect)
Procedure, shortened: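 PGC/ERR cells (2,000/well) plated 6 h, then compound-treated for 17.5 h at 37 C. Viability measured by CellTiter-Fluor fluorescence after 30 min at 37 C, multiplexed with the pathway assay.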

[6] = molecular target: Nuclear receptor subfamily 1 group I member 3 (Homo sapiens) (UniProt Q14994); assay: qHTS assay to identify small molecule antagonists of the constitutive androstane receptor (CAR) signaling pathway (AID 1224838); further: nearly all actives have a fitted effect of over 40% in size; further: potency means the concentration at half of the fitted maximal effect
Procedure, shortened: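 HepG2 cells stably carrying hCAR and a CYP2B6-2.2kb luciferase reporter, seeded 4 hrs before compound (15 concentrations). Stimulated with 50 nM CITCO for 24 hr at 37 C. ONE-Glo luminescence read after 30 min at room temperature.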

[7] = qHTS assay to identify small molecule antagonists of the estrogen related receptor signaling pathway with the pleiotropic PPARgamma coactivator (PGC) from Tox21 10K library (AID 1224841; call rule not given here; further: actives are mostly falling curves and most rising ones were filed inactive; nearly all actives have a fitted effect of over 50% in size; further: potency means the concentration at half of the fitted maximal effect; on activity, negative = inhibition: series mostly up to about 92 µM)
Procedure, shortened: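 PGC/ERR cell line, 2,000 cells/well, pre-incubated 6 hours at 37 C, then exposed to compounds for 18 hours at 37 C; luciferase read with One-Glo luminescence after 30 min at room temperature.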

[8] = molecular target: Thyrotropin receptor (Homo sapiens) (UniProt P16473); assay: qHTS assay to identify small molecule agonists of the thyroid stimulating hormone receptor (TSHR) signaling pathway (AID 1224843; calls by dose curve; further: nearly all actives have a fitted effect of over 45% in size)
Procedure, shortened: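 Cell line HEK293 with TSHR; density 800/well. Exposure 30 min RT. Readout HTRF cAMP (cAMP-d2/anti-cAMP-cryptate), 1 h RT before reading.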

[9] = qHTS assay to identify small molecule agonists of the estrogen related receptor signaling pathway with the pleiotropic PPARgamma coactivator (PGC) from Tox21 10K library (AID 1224842); further: nearly all actives have a fitted effect of over 15% in size
Procedure, shortened: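 PGC/ERR reporter cells (NTP line) were seeded 2,000 per well, rested 6 h at 37 C/5% CO2, then pin-dosed with compounds in DMSO for 18 h at 37 C; luciferase read by One-Glo luminescence after 30 min at room temperature.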

[10] = molecular target: Nuclear receptor subfamily 1 group I member 3 (Homo sapiens) (UniProt Q14994); assay: qHTS assay to identify small molecule agonists of the constitutive androstane receptor (CAR) signaling pathway (AID 1224839); further: series mostly up to about 92 µM; nearly all actives have a fitted effect of over 15% in size
Procedure, shortened: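 Compounds tested at 15 concentrations on HepG2 cells stably harbouring hCAR and CYP2B6-2.2kb reporter constructs, co-treated with PK11195 (0.75 uM final), 24 h at 37 C; luminescent reporter signal quantified.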
On the % scale 0 is the no-effect control and ±100 the full control effect.

Chain of Nuclear receptor subfamily 1 group I member 3 (Homo sapiens) (Q14994 whole entry, looked up): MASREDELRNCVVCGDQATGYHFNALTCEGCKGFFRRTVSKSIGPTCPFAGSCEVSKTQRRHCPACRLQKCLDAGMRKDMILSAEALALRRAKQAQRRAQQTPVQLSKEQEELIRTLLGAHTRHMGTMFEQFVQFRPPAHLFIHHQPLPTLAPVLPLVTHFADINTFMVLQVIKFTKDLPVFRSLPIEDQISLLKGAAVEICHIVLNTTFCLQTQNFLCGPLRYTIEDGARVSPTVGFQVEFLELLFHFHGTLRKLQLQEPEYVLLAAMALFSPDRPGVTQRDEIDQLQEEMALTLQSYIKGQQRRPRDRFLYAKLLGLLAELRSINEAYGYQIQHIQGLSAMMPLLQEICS
Chain of Luciferin 4-monooxygenase (Photinus pyralis) (P08659 whole entry, looked up): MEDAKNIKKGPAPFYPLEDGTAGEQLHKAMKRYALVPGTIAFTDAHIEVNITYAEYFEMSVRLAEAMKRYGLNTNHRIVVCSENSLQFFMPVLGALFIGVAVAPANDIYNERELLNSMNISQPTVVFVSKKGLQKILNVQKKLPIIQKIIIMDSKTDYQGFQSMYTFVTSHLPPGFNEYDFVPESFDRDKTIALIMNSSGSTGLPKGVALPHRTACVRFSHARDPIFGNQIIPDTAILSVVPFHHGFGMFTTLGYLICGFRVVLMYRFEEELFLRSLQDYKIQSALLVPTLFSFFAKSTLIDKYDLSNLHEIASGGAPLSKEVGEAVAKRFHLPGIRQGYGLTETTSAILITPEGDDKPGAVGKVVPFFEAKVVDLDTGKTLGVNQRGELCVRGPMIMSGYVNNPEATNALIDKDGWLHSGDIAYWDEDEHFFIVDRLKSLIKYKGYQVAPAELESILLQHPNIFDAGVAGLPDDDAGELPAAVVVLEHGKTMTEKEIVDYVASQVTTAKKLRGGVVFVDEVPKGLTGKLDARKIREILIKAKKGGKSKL
Chain of Thyrotropin receptor (Homo sapiens) (P16473 whole entry, looked up): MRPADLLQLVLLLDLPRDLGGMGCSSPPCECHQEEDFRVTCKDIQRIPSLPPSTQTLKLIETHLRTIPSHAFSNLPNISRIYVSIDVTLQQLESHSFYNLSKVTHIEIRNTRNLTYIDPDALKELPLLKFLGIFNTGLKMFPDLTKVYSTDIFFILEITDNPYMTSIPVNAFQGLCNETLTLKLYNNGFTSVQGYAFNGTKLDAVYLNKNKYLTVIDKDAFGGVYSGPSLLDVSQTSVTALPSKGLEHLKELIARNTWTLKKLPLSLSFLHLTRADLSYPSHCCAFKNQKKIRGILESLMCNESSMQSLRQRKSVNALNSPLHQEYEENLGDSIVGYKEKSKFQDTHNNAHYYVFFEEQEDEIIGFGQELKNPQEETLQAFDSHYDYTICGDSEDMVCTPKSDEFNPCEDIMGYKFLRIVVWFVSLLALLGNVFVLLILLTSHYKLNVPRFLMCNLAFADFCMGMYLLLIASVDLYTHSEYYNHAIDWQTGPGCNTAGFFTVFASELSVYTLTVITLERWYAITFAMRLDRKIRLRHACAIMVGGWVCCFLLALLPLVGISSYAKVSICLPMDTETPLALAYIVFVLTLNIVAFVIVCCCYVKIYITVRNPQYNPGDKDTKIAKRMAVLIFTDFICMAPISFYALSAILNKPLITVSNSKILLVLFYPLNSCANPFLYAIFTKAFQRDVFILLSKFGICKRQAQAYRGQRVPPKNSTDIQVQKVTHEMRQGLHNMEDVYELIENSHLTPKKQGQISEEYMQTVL

NC12CC3CC(CC(C3)C1)C2
inactive: Potency [1] | Potency [2] | Potency [3] | Potency [4] | Potency [5]

NC(Cc1ccc(Cl)cc1)C(=O)O (centres undefined)
inactive: viability change, negative = cytotoxic [1] -4.51% [at 0.349 µM] | activity change, negative = inhibition [2] 3.14% [at 0.435 µM] | viability change, negative = cytotoxic [3] 1.54% [at 0.349 µM] | activity change, negative = cytotoxicity [4] 6.69% [at 0.349 µM] | activity, negative = inhibition [6] -14.1% [at 0.349 µM] | viability change, negative = cytotoxic [5] -10% [at 0.349 µM] | activity, negative = inhibition [7] 0.39% [at 0.349 µM] | activation [8] -0.308% [at 0.349 µM]

CNC1(C)C2CCC(C2)C1(C)C (centres undefined)
inactive: Potency [1] | Potency [2] | Potency [3] | Potency [4] | Potency [6] | Potency [7] | Potency [9] | Potency [8]

O=c1n(CC2CO2)c(=O)n(CC2CO2)c(=O)n1CC1CO1 (centres undefined)
active: Potency [1] 60.8 µM | Potency [3] 54.2 µM and 61.1 µM | Potency [4] 60.8 µM and 54.5 µM | Potency [6] 76.5 µM and 61.1 µM
inactive: Potency [2] | Potency [10] | Potency [8]

C=C(C)C1CC=C(C)C(OC(C)=O)C1 (centres undefined)
inactive: Potency [1] | Potency [2] | Potency [3] | Potency [4] | Potency [5] | Potency [7] | Potency [9] | Potency [8]

CC(=O)CC(=O)Nc1ccc2[nH]c(=O)[nH]c2c1
inactive: Potency [1] | Potency [2] | Potency [3] | Potency [4] | Potency [6] | Potency [5] | Potency [7] | Potency [9] | Potency [8]

Cc1c(O)cccc1C(=O)N[C@@H](CSc1ccccc1)[C@H](O)CN1C[C@H]2CCCC[C@H]2C[C@H]1C(=O)NC(C)(C)C
inactive: Potency [2] | Potency [8]
active: Potency [1] 8.41 µM and 11.9 µM | Potency [3] 26.6 µM and 23.7 µM | Potency [4] 26.6 µM and 11.9 µM | Potency [6] 59.5 µM and 26.6 µM | Potency [5] 9.43 µM

CCN(CC)C(=O)Nc1ccc(OCC(O)CNC(C)(C)C)c(C(C)=O)c1 (centres undefined)
inactive: Potency [1] | Potency [2] | Potency [3] | Potency [4] | Potency [6] | Potency [5] | Potency [7] | Potency [9] | Potency [8]

O=C(OCc1ccccc1)c1ccc(O)cc1
inactive: Potency [1] | Potency [3] | Potency [4] | Potency [6] | Potency [5] | Potency [8]
active: Potency [2] 31.7 µM and 15.5 µM

C=CC(=O)OCCCCCCCC
active: Potency [7] 13.7 µM
inactive: Potency [1] | Potency [2] | Potency [3] | Potency [4] | Potency [6] | Potency [8]

Cc1ccc(S(=O)(=O)Oc2ccc(N=Nc3ccc(-c4ccc(N=Nc5c(O)ccc6cc(S(=O)(=O)O)cc(S(=O)(=O)O)c56)c(C)c4)cc3C)cc2)cc1
inactive: Potency [6] | Potency [9]
active: Potency [1] 19.4 µM and 17.8 µM | Potency [2] 63.5 µM and 23.2 µM | Potency [3] 27.4 µM and 20 µM | Potency [4] 27.4 µM and 31.6 µM | Potency [5] 19.4 µM and 20 µM | Potency [7] 17.3 µM

CCC(CO)(CO)COCC(CC)(CO)CO
inactive: Potency [1] | Potency [2] | Potency [3] | Potency [4] | Potency [6] | Potency [5] | Potency [7] | Potency [8]

CCOc1ccc2c(c1)C(C)=CC(C)(C)N2
active: Potency [2] 56.1 µM and 63.3 µM
inactive: Potency [1] | Potency [3] | Potency [4] | Potency [6] | Potency [5] | Potency [7] | Potency [8]

CCOc1ccccc1C(N)=O
inactive: Potency [1] | Potency [2] | Potency [3] | Potency [4] | Potency [6] | Potency [5] | Potency [8]

C=C(C)C(=O)O
inactive: Potency [1] | Potency [2] | Potency [3] | Potency [4] | Potency [5]

Cc1cc(C2(c3cc(C)c(O)cc3C)OS(=O)(=O)c3ccccc32)c(C)cc1O
inactive: Potency [6] | Potency [8]
active: Potency [1] 21.7 µM and 24.3 µM | Potency [2] 35.6 µM | Potency [3] 24.3 µM and 27.3 µM | Potency [4] 24.3 µM and 19.3 µM | Potency [5] 19.3 µM
34.4 µM (active) and inactive: Potency [7]
